# Results published in PubChem BioAssay (Tox21).
# Inconclusive results are not listed. Entries that show only a call come without a potency. More than one record can exist for a structure, and the calls need not agree. Active and inactive are the calls of the source. Calls follow the shape of the dose curve; as a rule, active = well fitted activation curve with a large enough effect in the repeat runs; inconclusive = weak or mixed curves; inactive = flat fitted curve, though single readings scatter.
# Experiment: A CellTox Green Cytotoxicity Assay to monitor cytotoxicity in HepG2 cells - 32 hour (AID 1224883); also: nearly all actives have a fitted effect of over 50% in size
# Conditions: CellTox Green fluorescence; series mostly up to 76.8 µM
# Description: National Center for Advancing Translational Sciences [NCATS]
# NIH Chemical Genomics Center [NCGC]
# U.S. Environmental Protection Agency [EPA]
# National Institutes of Environmental Health Sciences [NIEHS]
# National Toxicology Program [NTP]
# Cell-based models are critical for drug discovery. Determining the natural cytotoxic effects resulting from test compounds is an essential research activity. A CellTox Green Cytotoxicity Assay to monitor cytotoxicity in real time of continues cell culture during 40 hours of the compound treatment was used to screen Tox21 10K library compounds in HepG2 cells. CellTox Green Cytotoxicity Assay is a nonlytic, homogeneous, biofluorescent method to measure cytotoxicity in cell culture after experimental manipulation. The assay system uses a proprietary asymmetric cyanine dye that is excluded from viable cells but preferentially stains the dead cell's DNA. […] Viable cells produce no appreciable increases in fluorescence. Therefore, the fluorescence signal produced by the binding interaction with dead cell DNA is proportional to cytotoxicity.
# The mixture of HepG2 cell suspension and reagents were dispensed at 600cells/6 ul/well in 1536-well tissue culture treated black solid bottom plates using a Multidrop dispenser. After the assay plates were incubated at a 37 C/5% CO2 incubator for 5 hours, 23 nL of compounds dissolved in DMSO, positive and negative controls was transferred to the assay plate by a pintool work station. The plates were incubated at 37 C for 40 hours. The fluorescence intensity were measured at 0h, 8h, 16h, 24h, 32h and 40h time points using ViewLux plate reader during compound treatment.
# Potency is read from the fitted curve at half-maximal effect.
row,Structure (SMILES),Potency
1,CCSC(=O)N1CCCCCC1,inactive
2,OCC(O)CCl (stereo not given),inactive
3,CNC(=O)O/N=C/C(C)(C)S(C)(=O)=O,inactive
4,Cc1cccc(C)c1NC(=O)CN1CCCC1=O,inactive
5,N#CN=C(N)N,inactive
6,CNC(=O)O/N=C/C(C)(C)S(C)=O (stereo not given),inactive
7,FC(F)(F)c1ccc(Cl)cc1,inactive
8,CNC(=O)O/N=C/C(C)(C)SC,inactive
9,Nc1ccc(N)cc1,inactive
10,C=CC(=O)OCC(CC)CCCC (stereo not given),inactive
11,COC(=O)Nc1cccc(OC(=O)Nc2cccc(C)c2)c1,49 µM (active)
12,C=CC(=O)OCCCCCC(C)C,inactive
13,CCOC(=O)CC(SP(=O)(OC)OC)C(=O)OCC (stereo not given),inactive
14,ClCCOCCCl,inactive
15,CNC(=O)Oc1cccc2ccccc12,inactive
16,Cc1ccc(N=C=O)cc1N=C=O,inactive
17,ClC(Cl)c1ccccc1,inactive
18,CN(C)C(=O)Cl,inactive
19,CC[N+](=O)[O-],inactive
20,CC(C)(C)C(=O)CCl,inactive

row,Structure (SMILES),Potency
1,Cc1ccc(O)c(C)c1,inactive
2,N#Cc1cccc(C#N)c1,inactive
3,O=C(O)CCCc1ccc(N(CCCl)CCCl)cc1,inactive
4,c1ccc2c(c1)CCCC2,inactive
5,O=C(O)C(Br)Br,inactive
6,CCCCCCCCCCCCCCCCCC(=O)O,inactive
7,O=[N+]([O-])c1cc([As](=O)(O)O)ccc1O,inactive
8,OC[C@@H](O)[C@H]1O[C@@H]2O[C@H](C(Cl)(Cl)Cl)O[C@@H]2[C@H]1O,inactive
9,Clc1cnc(Oc2ccc(Oc3ncc(Cl)cc3Cl)cc2)c(Cl)c1,inactive
10,COP(=S)(OC)SCN1C(=O)c2ccccc2C1=O,inactive
11,Nc1nc(N)nc(NC2CC2)n1,inactive
12,COC(C)(C)CCCC(C)C/C=C/C(C)=C/C(=O)OC(C)C (stereo not given),inactive
13,CN(C)C(=O)C(c1ccccc1)c1ccccc1,inactive
14,Cc1cccc(N)c1C,inactive
15,O=[N+]([O-])c1ccc(Cl)cc1,inactive
16,O=[N+]([O-])c1ccc(Cl)c(Cl)c1,inactive
17,CCNc1nc(Cl)nc(NC(C)C)n1,inactive
18,CC(C)c1cccc(C(C)C)c1O,43.6 µM (active) and inactive
19,CC(=O)/C=C/c1ccccc1,inactive
20,C[C@H]1C(=O)O[C@@H]2CCN3CC=C(COC(=O)[C@](C)(O)[C@]1(C)O)[C@H]23,inactive
